ChEMBL document CHEMBL1157539, “Thousands of chemical starting points for antimalarial lead identification” (Nature, 2010)

These compounds were tested on Plasmodium falciparum (assay: GSK_TCMDC: Inhibition of Plasmodium falciparum 3D7 in whole red blood cells, using parasite LDH activity as an index of growth. Test compounds present at 2uM).
Assay type: functional

Inhibition, 88%:
COc1cc(C(=O)N2CCOC(CCN3CCC4c5ccccc5CC43)(c3ccc(Cl)c(Cl)c3)C2)cc(OC)c1OC (stereo not given)

Inhibition, 91%:
COc1ccc(Nc2nccc(-c3ccc(NC(=O)c4cc5cc(F)ccc5[nH]4)cc3)n2)cc1

Inhibition, 98%:
COCC(=O)Nc1nc2ccccc2[nH]1
C[C@H]1CN(Cc2cccc(-c3cc(CNC(=O)c4cccc(CN5CCN(C/C=C/c6ccccc6)CC5)c4)ccc3F)c2)CCN1.O=C(O)C(F)(F)F
CCOC(=O)C(Oc1ccc2ccccc2c1)C(=O)OCC

Inhibition, 92%:
Cl.NC1=NC2(CCCC2)C(c2ccc(Cl)c(Cl)c2)C(N)=N1 (stereo not given)
O=C(O)C(F)(F)F.Oc1ccc2[nH]c(-c3cccc(F)c3)nc2c1CNCc1ccccc1

Inhibition, 93%:
O=C(NC1CCN(CC2(c3ccccc3F)CCCC2)CC1)c1cc[nH]n1
CC(C)COc1ccc(C(O)C(CN2CCCCC2)c2ccccc2)cc1 (stereo not given)

Inhibition, 100%:
N=C(N)NCCCCN(Cc1ccccc1)c1ccccc1
CN(C)CCNCc1cccc(-c2ccc3c(Nc4ccc(F)cc4Cl)ccnc3c2)c1
CC(=O)Nc1ccc(CCNC(C)Cc2ccc(C(=O)Nc3ccc(CC(C)NCCc4cccc(Cl)c4)cc3)cc2)cc1.Cl (stereo not given)
CS(=O)(=O)c1ccc(CNCc2cccc(-c3cccc(-c4nc5cc(C(F)(F)F)ccc5[nH]4)c3)c2)cc1.O=C(O)C(F)(F)F
CCCc1cc(OC)c(CC2c3cc(O)c(Cl)cc3CCN2C)cc1OC.Cl (stereo not given)
CN1CC[C@@H](Oc2cc(NC(=O)Nc3ccc(Cl)c(C(F)(F)F)c3)ccc2Cl)C1
COc1cc(CNCCCCCCNCc2cc(OC)c(OC)c3ccccc23)c2ccccc2c1OC.CS(=O)(=O)O
Cn1cncc1C(=O)Nc1cccc(-c2ccc(-c3nc4ccccc4[nH]3)s2)c1
COc1ccc2nccc([C@@H](O)CN3CCC(NC(=O)c4cc5c(Cl)cc(Cl)cc5[nH]4)CC3)c2c1
CCOc1cccc(C2c3c(oc4ccccc4c3=O)C(=O)N2CCN(CC)CC)c1 (stereo not given)
CCCC(CNC(=O)c1cc2c(Cl)cc(Cl)cc2[nH]1)CNc1cc(=O)c2ccccc2[nH]1.O=C(O)C(F)(F)F (stereo not given)

Inhibition, 96%:
O=C(/C=C/c1ccc(Cl)c(Cl)c1)NCCCCCN1CCCN(C(=O)Nc2cccc(C(F)(F)F)c2)CC1
CO/C(=C\C=C\c1cc2cc(Cl)c(Cl)cc2[nH]1)C(=O)NCCCN(C)CCN(C)c1ccccc1
CC(=O)O.C[C@H](NC(=O)[C@H](Cc1ccccc1)NC(=O)OC(C)(C)C)C(=O)N[C@@H](CC1CCCCC1)C(O)CN (stereo not given in full)

Inhibition, 95%:
CCCC[C@H](NC(=O)OC(C)(C)C)C(=O)Nc1ccc(Cc2ccc(NC(=O)[C@H](CCCC)NC(=O)OC(C)(C)C)cc2)cc1
COc1cccc(CNC[C@@H](O)[C@H](Cc2ccccc2)NC(=O)c2cc(OC(C)C)cc(N3CCCCS3(=O)=O)c2)c1.Cl
CN1C(=O)C(=NN=C(S)N2CCOCC2)c2ccccc21
Cl.O=S(=O)(NCCCN1CCOCC1)c1ccc2nccc(Nc3ccc(Oc4ccccc4)cc3)c2c1
CCCCCCCC1=NN2C(=N)C(=Cc3cc(Br)c(OCc4ccc(F)cc4)c(OCC)c3)C(=O)N=C2S1

Inhibition, 87%:
C(=NN=c1cc(-c2ccccc2)[nH]c2ccccc12)c1cccnc1

Inhibition, 94%:
Br.CC1(C)NC(N)=NC(=N)N1OCCCOc1ccc([N+](=O)[O-])cc1
Cl.c1ccc(COc2ccc(Nc3ncnc4ccc(-c5ccc(CN6CCSCC6)o5)cc34)cc2)cc1

Inhibition, 99%:
Cc1cc(N2CCCC2=O)ccc1-c1ccc(C(=O)N2CCC(Oc3cccc(Cl)c3)CC2)cc1
CCNc1cc(C(=O)N[C@@H](Cc2ccccc2Cl)[C@H](O)CNC2CCCCC2)cc(N2CCCCS2(=O)=O)c1.Cl
O=C(NC1CCN(c2ccnc(Nc3ccc(F)cc3)n2)C1)c1cc2ccccc2s1 (stereo not given)
CC(O)CNc1nc2ccccc2n1CC(=O)Nc1cccc(C(=O)Nc2cccc(C(F)(F)F)c2)c1 (stereo not given)

Inhibition, 90%:
Br.CC(C)(Cc1ccc(Cl)cc1)NCCCCCCNCCc1ccc(O)c(O)c1

Inhibition, 97%:
COc1ccc(-c2cnc(N)c(-c3ccc(O)c(OC)c3)c2)cn1
CC(=O)Nc1cccc(CN(Cc2ccc(-c3ccc(CNCc4cccnc4)cn3)cc2)C(=O)Cc2cccnc2)c1.O=C(O)C(F)(F)F
O=C(/C=C/c1ccc(Cl)c(Cl)c1)NCCCCCN1CCCN(C(=O)Nc2ccc([N+](=O)[O-])cc2)CC1
O=C(c1ccccc1NN=C1C(=O)N(c2ccccc2)N=C1c1ccccc1)N1CCOCC1
